For test [1], the target named is T1, Tyrosine-protein kinase receptor TYRO3 (Homo sapiens) (UniProt Q06418).
T1 sequence (whole entry): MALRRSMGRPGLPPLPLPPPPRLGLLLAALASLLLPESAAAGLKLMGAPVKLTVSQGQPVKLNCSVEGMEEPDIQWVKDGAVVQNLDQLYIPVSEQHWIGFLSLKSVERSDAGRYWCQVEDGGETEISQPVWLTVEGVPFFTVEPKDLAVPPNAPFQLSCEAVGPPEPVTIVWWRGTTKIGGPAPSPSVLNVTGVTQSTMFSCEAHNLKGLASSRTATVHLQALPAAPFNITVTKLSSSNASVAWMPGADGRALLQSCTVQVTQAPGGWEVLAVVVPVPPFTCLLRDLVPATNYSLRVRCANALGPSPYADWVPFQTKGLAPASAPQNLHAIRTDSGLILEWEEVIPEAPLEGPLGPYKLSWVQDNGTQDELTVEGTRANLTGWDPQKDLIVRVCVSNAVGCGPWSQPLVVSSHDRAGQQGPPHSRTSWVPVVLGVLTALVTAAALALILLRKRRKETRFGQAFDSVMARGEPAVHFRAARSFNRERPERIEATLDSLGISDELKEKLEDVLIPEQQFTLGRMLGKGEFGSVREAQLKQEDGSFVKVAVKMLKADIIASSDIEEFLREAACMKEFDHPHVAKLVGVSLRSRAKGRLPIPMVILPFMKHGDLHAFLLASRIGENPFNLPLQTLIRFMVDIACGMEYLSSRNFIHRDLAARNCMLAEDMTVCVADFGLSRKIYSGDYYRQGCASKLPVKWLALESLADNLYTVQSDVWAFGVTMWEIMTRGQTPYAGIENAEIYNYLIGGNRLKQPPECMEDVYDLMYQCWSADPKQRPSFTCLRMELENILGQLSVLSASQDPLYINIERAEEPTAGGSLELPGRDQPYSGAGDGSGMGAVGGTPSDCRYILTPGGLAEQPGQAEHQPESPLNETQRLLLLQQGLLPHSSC
The settings on record: at 1 µM.

Test [2] addresses Tyrosine-protein kinase Yes (Homo sapiens) (UniProt P07947). The settings on record: at 0.1 µM.
For test [3] the target is unchanged. The settings on record: at 1 µM.
Test [4] deals with T2, Tyrosine-protein kinase ZAP-70 (Homo sapiens) (UniProt P43403).
T2 sequence (whole entry): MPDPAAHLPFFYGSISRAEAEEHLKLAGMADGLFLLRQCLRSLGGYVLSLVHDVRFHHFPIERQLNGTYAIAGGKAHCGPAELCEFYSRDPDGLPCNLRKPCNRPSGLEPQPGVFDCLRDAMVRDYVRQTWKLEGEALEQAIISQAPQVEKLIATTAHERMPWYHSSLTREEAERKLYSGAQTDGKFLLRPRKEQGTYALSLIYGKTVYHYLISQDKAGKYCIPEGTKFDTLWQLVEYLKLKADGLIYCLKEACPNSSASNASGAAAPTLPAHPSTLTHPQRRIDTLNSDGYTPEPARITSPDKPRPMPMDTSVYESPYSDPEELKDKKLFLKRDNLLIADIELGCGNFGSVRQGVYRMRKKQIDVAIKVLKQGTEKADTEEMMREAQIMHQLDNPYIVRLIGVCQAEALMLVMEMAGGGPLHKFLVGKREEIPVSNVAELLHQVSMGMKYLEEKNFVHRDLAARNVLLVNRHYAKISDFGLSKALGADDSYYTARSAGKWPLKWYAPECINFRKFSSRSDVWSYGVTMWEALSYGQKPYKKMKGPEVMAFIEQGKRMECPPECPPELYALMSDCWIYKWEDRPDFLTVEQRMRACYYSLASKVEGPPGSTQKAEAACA
The settings on record: at 0.1 µM.

For test [5], the target named is T2, Tyrosine-protein kinase ZAP-70 (Homo sapiens). The settings on record: at 1 µM.
Test [6] concerns the target Serine/threonine-protein kinase B-raf (Homo sapiens) (UniProt P15056). The settings on record: at 0.1 µM.
Test [7] has the same target. The settings on record: at 1 µM.
For test [8], the system named is Serine/threonine-protein kinase B-raf (Homo sapiens), P15056 [V600E]. The settings on record: at 0.1 µM.
Chain of Serine/threonine-protein kinase B-raf (Homo sapiens), P15056 [V600E] (P15056 whole entry V600E): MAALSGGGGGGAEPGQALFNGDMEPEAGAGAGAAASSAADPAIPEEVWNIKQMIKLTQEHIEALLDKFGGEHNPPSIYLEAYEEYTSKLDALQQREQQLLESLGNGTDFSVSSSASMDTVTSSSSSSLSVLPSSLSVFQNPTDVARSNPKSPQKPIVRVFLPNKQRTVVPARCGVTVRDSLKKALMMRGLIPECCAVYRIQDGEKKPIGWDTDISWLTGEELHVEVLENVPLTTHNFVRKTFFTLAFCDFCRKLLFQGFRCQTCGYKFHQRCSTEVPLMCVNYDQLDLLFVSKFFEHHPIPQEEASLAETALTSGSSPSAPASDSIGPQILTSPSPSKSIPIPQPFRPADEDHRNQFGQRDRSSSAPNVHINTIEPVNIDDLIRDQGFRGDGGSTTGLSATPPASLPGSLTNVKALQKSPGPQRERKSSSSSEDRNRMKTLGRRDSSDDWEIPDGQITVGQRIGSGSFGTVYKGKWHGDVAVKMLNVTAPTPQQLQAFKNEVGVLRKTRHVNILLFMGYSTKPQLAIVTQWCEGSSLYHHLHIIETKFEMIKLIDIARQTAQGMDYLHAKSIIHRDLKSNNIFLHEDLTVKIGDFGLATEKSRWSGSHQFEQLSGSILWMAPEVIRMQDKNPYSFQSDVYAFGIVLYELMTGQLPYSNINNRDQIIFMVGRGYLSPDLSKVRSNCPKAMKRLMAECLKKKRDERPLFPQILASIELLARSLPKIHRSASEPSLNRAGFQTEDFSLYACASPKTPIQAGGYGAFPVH
Test [9] shares this test system. The settings on record: at 1 µM.
Test [10] concerns the target RAF proto-oncogene serine/threonine-protein kinase (Homo sapiens) (UniProt P04049). The settings on record: at 0.1 µM.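 Also: values are mean CRAF kinase inhibition from profiling of the GSK Published Kinase Inhibitor Set.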

Usually inhibition stands for the drop in the measured response relative to a control, in per cent.

Structures are written as SMILES.

Chain of Serine/threonine-protein kinase B-raf (Homo sapiens) (P15056 whole entry): as the sequence (P15056 whole entry V600E) above, with E600V counted along it
Chain of Tyrosine-protein kinase Yes (Homo sapiens) (P07947 2-543 limits assumed): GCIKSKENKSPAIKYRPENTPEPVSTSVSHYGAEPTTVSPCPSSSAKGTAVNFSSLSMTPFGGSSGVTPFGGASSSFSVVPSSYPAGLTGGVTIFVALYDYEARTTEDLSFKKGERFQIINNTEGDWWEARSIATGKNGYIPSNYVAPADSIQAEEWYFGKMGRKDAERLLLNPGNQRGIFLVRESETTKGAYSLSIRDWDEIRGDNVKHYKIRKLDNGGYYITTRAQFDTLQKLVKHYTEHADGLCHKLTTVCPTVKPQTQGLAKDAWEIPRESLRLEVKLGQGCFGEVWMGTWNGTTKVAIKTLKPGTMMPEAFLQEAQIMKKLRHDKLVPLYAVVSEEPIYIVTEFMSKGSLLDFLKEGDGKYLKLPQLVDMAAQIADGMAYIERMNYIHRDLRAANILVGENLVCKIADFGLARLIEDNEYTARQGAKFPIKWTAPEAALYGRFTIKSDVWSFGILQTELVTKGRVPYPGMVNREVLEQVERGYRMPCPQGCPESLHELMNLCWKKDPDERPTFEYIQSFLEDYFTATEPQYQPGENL
Chain of RAF proto-oncogene serine/threonine-protein kinase (Homo sapiens) (P04049 whole entry): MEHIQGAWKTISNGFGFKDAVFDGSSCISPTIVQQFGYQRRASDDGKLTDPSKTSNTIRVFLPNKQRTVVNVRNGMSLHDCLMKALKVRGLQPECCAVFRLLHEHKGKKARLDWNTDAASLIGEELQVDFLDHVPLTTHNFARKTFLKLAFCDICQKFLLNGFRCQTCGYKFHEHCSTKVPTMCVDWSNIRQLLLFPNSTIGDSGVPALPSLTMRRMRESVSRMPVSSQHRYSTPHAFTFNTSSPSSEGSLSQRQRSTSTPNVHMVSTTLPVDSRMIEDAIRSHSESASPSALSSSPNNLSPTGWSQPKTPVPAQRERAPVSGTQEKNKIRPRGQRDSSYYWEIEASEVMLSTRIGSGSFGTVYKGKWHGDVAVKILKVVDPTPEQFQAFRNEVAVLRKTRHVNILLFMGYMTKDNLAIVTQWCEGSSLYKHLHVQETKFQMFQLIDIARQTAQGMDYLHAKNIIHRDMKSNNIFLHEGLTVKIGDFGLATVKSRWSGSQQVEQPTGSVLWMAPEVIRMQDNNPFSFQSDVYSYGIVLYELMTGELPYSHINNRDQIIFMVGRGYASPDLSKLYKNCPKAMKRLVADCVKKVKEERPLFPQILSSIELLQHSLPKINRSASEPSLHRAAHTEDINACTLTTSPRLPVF

Turning to `Fc1cccc(COc2ccc(Nc3ncnc4cc(-c5ccc[nH]5)sc34)cc2Cl)c1`, the inhibition was 3.81% in test [1]; 2.17% in test [2]; 9.41% in test [3]; -0.46% in [4]; -0.93% in [5]; 3.64% in [6]. The inhibition in test [7] turned out to be 2.48%; in [8] it was 3.55%; in test [9] it was 2.69%; in test [10] it was 5.88%.
Take `CCn1c(-c2nonc2N)nc2c(C#CC(C)(C)O)nc(CN3CCCC3)cc21`: the inhibition was -1.52% in test [1]; -0.41% in test [2]; 5.7% in [3]; 2.82% in test [4]; 1.75% in test [5]; -1.46% in test [6]. The inhibition was -1.6% in test [7], -1.31% in test [8], -0.8% in test [9] and -3.54% in [10].
Consider `CC1=C(C(=O)Nc2ccc3[nH]ncc3c2)C(c2ccc(F)cc2)NC(=O)N1` (stereo not given), for which the inhibition was found to be 2.1% in test [1]; 2.93% in [2]; 3.94% in test [3]; 2.76% in test [4]; 1.91% in test [5]; 3.64% in [6]. Further, the inhibition in [7] was found to be 5.71%; in [8], 2.81%; in test [9], 6.38%; in test [10], 1.97%.
As for `Nc1nc(-c2ccc3c(c2)C(=Cc2cc(Br)c(O)c(Br)c2)C(=O)N3)cs1`, the inhibition in test [1] is 2.67%; in test [2], -4.7%; in test [3] it was 6.08%; in [4], 0.01%; in test [5] it was -1.62%; in [6], 4.51%. Also, the inhibition was 13.7% in test [7], 3.07% in test [8], 14.7% in [9] and 2.35% in test [10].
`COc1ccc2cc(-c3c(-c4ccncc4)nc(-c4ccc([S+](C)[O-])cc4)n3C)ccc2c1` (stereo not given): the inhibition in test [1] came out at 0.86%; in [2], 2.16%; in [3], 8.42%; in test [4], 1.94%; in [5] it was 2.34%; in test [6], 3.84%. Further, the inhibition was 5.05% in test [7], 4.92% in [8], 4.5% in [9] and 0.38% in [10].
Turning to `Cc1nn(C)c2cc(N(C)c3ccnc(Nc4cccc(S(N)(=O)=O)c4)n3)ccc12`, the inhibition was 29.9% in test [1]; 9.9% in [2]; 45.6% in [3]; -2.66% in [4]; 16% in test [5]; 4.26% in test [6]. The inhibition in [7] was 7.71%; in test [8], 4.01%; in test [9] it was 6.87%; in test [10], -2.36%.
`NS(=O)(=O)c1cccc(-c2ccc3c(NC(=O)C4CC4)n[nH]c3c2)c1`: the inhibition was 15.4% in [1]; -2.48% in test [2]; 6.25% in test [3]; -1.92% in test [4]; -0.84% in test [5]; -1.67% in test [6]. The inhibition in [7] is -2.14%; in [8], -2.01%; in test [9] it was -2.08%; in [10] it was -7.61%.
Turning to `O=C1NC(=O)C(c2cccc(Cl)c2)=C1Nc1ccc(O)c(Cl)c1`, the inhibition in [1] turned out to be 0.29%; in [2] it was 2.84%; in test [3], 2.76%; in [4] it was 1.5%; in test [5] it was 2.74%; in test [6], 1.14%. In addition, the inhibition was found to be 6% in test [7], 0.91% in [8], 7.11% in test [9] and 0.68% in test [10].
Regarding `CS(=O)(=O)CCNCc1ccc(-c2ccc3ncnc(Nc4ccc(OCc5cccc(F)c5)c(C(F)(F)F)c4)c3c2)o1`, the inhibition is 3.6% in [1]; 0.9% in test [2]; 5.19% in test [3]; -4.38% in test [4]; -2.61% in [5]; 6.3% in test [6]. Further, the inhibition in test [7] turned out to be 6.29%; in [8], 7.33%; in test [9] it was 6.22%; in test [10], 2.93%.
Consider `CNC(=O)c1cncc(/C=C/c2c(Cl)cccc2Cl)c1`, for which the inhibition in test [1] is 4.06%; in test [2], 3.3%; in test [3], 17.2%; in [4], 0.11%; in test [5], 1.58%; in [6], 6.39%. In addition, the inhibition in test [7] is 10.5%; in test [8], 3.03%; in test [9] it was 4.23%; in test [10], 5.08%.
Take `COc1ccc(-c2nn3ncccc3c2-c2ccnc(Nc3ccc(Cl)c(C(F)(F)F)c3)n2)cc1`: the inhibition is 3.05% in test [1]; 7.39% in test [2]; 46.2% in test [3]; 0.91% in [4]; -1.1% in test [5]; 3.94% in test [6]. Moreover, the inhibition in test [7] was 4.03%; in [8], 3.98%; in [9], 3.99%; in [10] it was -1.5%.
Regarding `COC(=O)Nc1nc2cc(Oc3cccc(NC(=O)Nc4cc(C(F)(F)F)ccc4F)c3)ccc2[nH]1`, the inhibition in test [1] is -0.81%; in [2], 0.2%; in test [3], 3.07%; in test [4], 0.93%; in [5] it was 1.74%; in [6], -0.27%. Also, the inhibition in [7] is 4.25%; in test [8], 0.34%; in test [9] it was 6.29%; in [10] it was -0.45%.
As to `N#Cc1c(NC(=O)c2cccc3ccccc23)sc2c1CCCC2`, the inhibition in [1] amounted to 2.06%; in test [2], 3.08%; in test [3] it was 2.43%; in test [4] it was 2.19%; in [5] it was 4.42%; in test [6], 4.29%. Also, the inhibition in test [7] is 5.63%; in test [8] it was 4.43%; in test [9], 5.4%; in [10], -0.45%.
In the case of `CS(=O)(=O)CCNCc1nc(-c2ccc3ncnc(Nc4ccc(F)c(Cl)c4)c3c2)cs1`, the inhibition in [1] was 3.05%; in test [2], -0.53%; in test [3], 9.54%; in test [4], -0.36%; in [5] it was -0.71%; in test [6] it was 1.66%. Further, the inhibition was 3.47% in test [7], 1.41% in test [8], 3.88% in [9] and -0.76% in test [10].
Turning to `COC(=O)Nc1nc2cc(Oc3ccc(NC(=O)Nc4cccc(C(=O)O)c4)cc3)ccc2[nH]1`, the inhibition is 3.17% in test [1]; 0% in [2]; 2.43% in test [3]; -4.68% in [4]; -4.2% in test [5]; -0.5% in test [6]. For the same molecule, the inhibition is -1.69% in test [7], -0.53% in test [8], -0.73% in test [9] and -0.09% in [10].
With `CC(=O)Nc1cccc(C#Cc2cncnc2Nc2ccc(OCc3cccc(F)c3)c(Cl)c2)n1`, the inhibition in test [1] was 1.63%; in [2], 4.46%; in test [3], 10.7%; in test [4], 2.6%; in [5], -0.49%; in test [6], -1.65%. Further, the inhibition in [7] is -3.08%; in test [8] it was -2.42%; in [9], -2.04%; in test [10] it was 0.47%.
With `CC(C)=Cc1cccc2c1/C(=N/Nc1ccc(S(N)(=O)=O)cc1)C(=O)N2`, the inhibition is 9.24% in test [1]; 2.28% in test [2]; 18% in test [3]; 4.6% in test [4]; 4.98% in [5]; 0.07% in test [6]. Besides, the inhibition is 2.13% in [7], 0.1% in test [8], 2.83% in [9] and 3.26% in [10].

The values are drawn from ChEMBL document CHEMBL1961873, “Compounds: GSK PKIS; Assays: Nanosyn kinase panel” (2012).
